Source: PubChem BioAssay (National Center for Advancing Translational Sciences (NCATS))
Cycloheximide cs: counter-screen hit for Shiga toxin inhibitors, cycloheximide; 300,000 compounds, 12% hits; cell reporter, cycloheximide protein synthesis inhibition counterscreen; max response, %; in the data active = max response mostly above about 13%, no sharp cut-off; inactive = mostly below about 14%; note: read at 38.3 µM for the half of the compounds with a filed dose
HCV inh: HCV inhibition. 340,000 compounds, 3.4% hits. AID 651820. Huh7.5.1 HCVcc-Cre infection, luciferase reporter, 44 h. Potency, µM (top dose mostly 41.8 µM), usual class: inhibitors; active = well fitted inhibition curve with a large enough effect; inconclusive = small, poorly fitted or top-dose-only effect, or another doubt; inactive = no such curve, though single readings can be large or run the other way
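After 44 h co-culture of compound, cells and HCVcc-Cre (~0.5 moi), substrate is added for 15 min at room temperature and luciferase measured over 15 sec. Cells were seeded at 1,000/well and pre-cultured 4 h.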
FMDV antiviral: foot and mouth disease virus antiviral activity; Potency, µM (doses to about 57.9 µM), actives largely listed as inhibitors; FMDV antiviral cell-based qHTS; 410,000 compounds, 1.2% hits; calls by dose curve; tested in HEK293T cells; note: read-out not given here; nearly all actives have a fitted effect of over 45% in size
Lassa entry inh: inhibitors of Lassa virus binding or cell entry; 300,000 compounds, 1.2% hits; AID 540256; Potency, µM (titrated, usually from 37.9 µM), usual class: inhibitors; Lassa virus pseudotype entry inhibition, cell reporter; calls by dose curve; tested in HEK293 cells; note: nearly all actives have a fitted effect of over 50% in size
Marburg entry inh: blocks Marburg virus binding to or entry into cells. Marburg virus pseudotyped entry inhibition, cell reporter. Potency, µM (series often up to 37.8 µM), hits mostly inhibitors. 300,000 compounds, 1.8% hits; calls by dose curve; tested in HEK293 cells
Shiga inhibitor: inhibitors of Shiga toxin in Vero cells. 290,000 compounds, 9.2% hits. AID 2315. inhibition, % at 38.7 µM. Vero cells, Shiga toxin protein synthesis inhibition reporter; in the data active = inhibition mostly above about 28%, no sharp cut-off; inactive = mostly below about 43%
A number is an active result; – = inactive; ? = inconclusive; · = no result shown. Sampled rows, rich in hits. Any-hit rate of the full collection: about 13%.

SMILES	Cycloheximide cs	HCV inh	FMDV antiviral	Lassa entry inh	Marburg entry inh	Shiga inhibitor
Cc1ccc(NC(=S)N(Cc2cccs2)Cc2cc3cc(C)ccc3[nH]c2=O)cc1	–	–	–	7.1µM	4.5µM	–
Cc1cc(C(=O)Nc2cccc3ccccc23)n(-c2ccccc2)n1	–	–	–	–	–	–
O=C(N=C1N=C2C=CC(Br)=CN2Cc2ccccc21)c1ccc([N+](=O)[O-])cc1[N+](=O)[O-]	40.0	–	–	–	–	60.6
Cc1ccc(S(=O)(=O)c2nc(-c3ccccc3Cl)oc2NCCCN2CCOCC2)cc1	–	?	–	?	?	–
COc1ccc(C(=O)Nc2nc3ccccc3[nH]2)cc1	–	–	–	?	?	–
COc1cccc(C(=O)Nc2ccncc2)c1OC	–	?	–	·	·	·
CCn1cc(/C=N\NC(=O)c2csc3ccccc23)c(C)n1	44.4	–	–	?	–	–
CN(CC(=O)Nc1cccc(F)c1)C(=O)/C=C/c1cc(Br)ccc1OC(F)F	·	?	–	–	?	·
COc1ccc(C(=O)Nc2ccc(C)cn2)c(OC)c1	–	10µM	1.78µM	0.651µM	1.03µM	–
CC(C)C(=O)Nc1ccc(-c2csc(-c3ccccc3)n2)cc1	61	?	–	?	–	81
Cc1nc(NC(=O)c2cncc(Br)c2)ccc1Br	–	?	–	–	–	·
COCCn1c(=S)[nH]c2cc(C(=O)N3CCN(Cc4ccc5c(c4)OCO5)CC3)ccc2c1=O	–	14µM	14µM	?	6.5µM	–
COc1cc(-c2cnc3c(NC=O)cc(-c4cccc(C(F)(F)F)c4)cn23)cc(OC)c1OC	·	·	20µM	·	·	·
COc1ccc(Cl)cc1S(=O)(=O)N1CCCc2ccccc21	–	–	–	·	·	–
Cc1ccc(C(=O)Oc2ccc(C(=O)COC(=O)C3CC(=O)N(Cc4ccco4)C3)cc2)cc1 (stereo unspecified)	29	–	–	–	?	68
CC1CN(C(=O)c2ccc(Cl)c(S(=O)(=O)NCc3ccco3)c2)CC(C)O1 (stereo unspecified)	·	–	–	·	·	·
CCCCCCC[n+]1ccc(-c2cc[n+](CCCCCCC)cc2)cc1	–	?	–	–	?	–
COc1cccc(/C=C2\CCCCC2=O)c1	16	–	–	?	–	–
COc1ccc(Nc2nc(NCC3CCCO3)c3ccccc3n2)c(OC)c1 (stereo unspecified)	–	10µM	?	–	?	–
CCOc1ccc(N2CC(NC(=O)C3CCCC3)CC2=O)cc1 (stereo unspecified)	·	·	–	–	·	·
CCOC(=O)CCc1c(C)c2ccc(OCc3nn[nH]n3)cc2oc1=O	–	–	–	–	–	–
O=C(/C=C/c1cccs1)N1CCc2ccccc21	27.1	–	–	?	8.2µM	–
COc1ccc(-c2cnc3ccccc3n2)cc1NC(=O)CNC(=O)c1ccccc1	35.7	–	–	?	–	–
Cn1c(=O)c2c(SCC(=O)Nc3ccc4c(c3)OCCO4)nc(CC(C)(C)C)nc2n(C)c1=O	–	–	–	·	·	–
CCc1ccc(CNC(=O)c2cc3c(C)nc4ccccc4c3o2)cc1	–	11.2µM	?	·	·	–
SMILES	Cycloheximide cs	HCV inh	FMDV antiviral	Lassa entry inh	Marburg entry inh	Shiga inhibitor
Cc1ccc(S(=O)(=O)N(C)C)cc1NC(=O)c1ccc2ccccc2n1	37	?	–	·	·	–
O=C(NCC(=O)N1CCN(Cc2ccccc2)CC1)c1ccccc1Cl	·	·	–	·	·	·
CCN(CC)S(=O)(=O)c1ccc(N2CCOCC2)c(NC(=O)c2cccc3ccccc23)c1	–	–	–	?	–	–
c1ccc2c(c1)NCCS2	47	–	–	–	?	80
CCOC(=O)c1c[nH]c2ccc3ccccc3c2c1=O	–	–	–	·	·	–
CN(C)c1ccccc1C(=O)c1ccccc1N(C)C	28	4µM	–	–	?	86
Cc1ccc(S(=O)(=O)N2CCN(C(=O)CN3C(=O)NC(C)(CCC(C)C)C3=O)CC2)c(C)c1 (stereo unspecified)	·	?	–	·	·	·
CCC(C)N(C(=O)COc1ccc(Cl)c2cccnc12)C1CCS(=O)(=O)C1 (stereo unspecified)	·	–	–	·	·	·
CCOC(=O)c1ccc(NC(=O)NC2CC3CCC(C2)N3)cc1 (stereo unspecified)	–	18µM	–	·	·	–
Cc1ccsc1/C=N/NC(=O)CNC(=O)c1ccco1	–	–	–	?	?	–
Cc1ccn2c(=O)c(C(=O)NC(C)c3ccccc3)c(O)nc2c1 (stereo unspecified)	·	·	–	·	?	·
O=C(c1ccccc1CCc1ccccc1)N1CCOCC1	–	–	–	–	–	–
CC(NS(=O)(=O)c1ccccc1)C(=O)NC1CCCC1 (stereo unspecified)	–	–	–	–	–	–
Cc1cc(NC(=O)c2cc(-c3ccc(Cl)cc3)on2)nn1Cc1ccc(Cl)cc1	·	·	?	–	?	·
Cc1ccc(Cn2cc(C=O)c(-c3ccc(C)cc3)n2)cc1	52	–	–	?	?	78
O=C(Cc1nc2ccccc2[nH]1)c1cccc([N+](=O)[O-])c1	38	11µM	–	·	·	70
Cc1ccc(OCC(=O)N/N=C\c2ccc(-c3cccc(C(=O)O)c3)o2)c(C)c1	74.1	–	–	–	–	177.3
COc1ccc(CC(=O)NCCS(=O)(=O)N2CCN(c3ccccc3)CC2)cc1	·	–	–	·	·	·
COc1cccc(C(=O)/C=C/Nc2ccc(S(=O)(=O)Nc3ccc(C(C)=O)cc3)cc2)c1	51	–	–	?	?	91
Cc1noc(NC(=O)c2ccc(Cl)cc2)c1Cl	44	–	–	–	–	66
Cc1cc(C)nc(N2CCCC(C(=O)Nc3ccc4nc(C)c(C)nc4c3)C2)n1 (stereo unspecified)	–	5.6µM	–	–	?	–
COc1ccc(Nc2oc(COc3ccc(C)cc3)nc2C#N)cc1	–	?	–	–	–	41
Cc1ccccc1C1(CC(=O)N2CCCCC2c2cccnc2)CC(=O)N(C2CCCC2)C1=O (stereo unspecified)	·	·	–	·	·	·
CN(C)C(=O)C1Cc2ccccc2CN1S(=O)(=O)c1cccs1 (stereo unspecified)	–	–	–	–	–	–
O=C(NN=C1CCCC1)c1cccs1	63	–	–	–	–	91
SMILES	Cycloheximide cs	HCV inh	FMDV antiviral	Lassa entry inh	Marburg entry inh	Shiga inhibitor
CCN1c2ccccc2-c2nc3ccccc3n2C1c1cccnc1 (stereo unspecified)	–	?	·	–	?	–
CCOC(=O)C1=C(C)NC(=S)NC1c1ccc(-c2ccc(Cl)cc2)o1 (stereo unspecified)	–	?	?	–	13µM	–
O=C(CSCc1cccc(CSCC(=O)Nc2ccc3ccccc3c2)n1)Nc1ccc2ccccc2c1	–	10µM	–	–	?	–
CC(C)=NNc1cnnc2ccc([N+](=O)[O-])cc12	·	·	–	·	·	·
Nn1c(-c2ccco2)n[nH]c1=S	–	–	–	–	–	–
Cc1ccc(NC(=O)C2CC2C)c(Cl)c1 (stereo unspecified)	30	–	–	·	·	–
COc1ccccc1OCCn1c(COc2cc(C)ccc2C)nc2ccccc21	·	·	–	–	–	·
O=C(Nc1nccs1)c1ccc(-c2ccc(F)c(Cl)c2)o1	45	22µM	–	·	·	102
NC(=O)C1CCN(C(=O)Cc2ccc(-c3ccccc3)cc2)CC1	–	–	–	·	–	–
Cc1cc(C(=O)NCCCN2CCN(c3cc(Cl)ccc3C)CC2)n(-c2ccccc2)n1	–	?	?	·	–	–
O=[N+]([O-])c1ccc(OCC2CC(c3ccccc3)=NO2)cc1 (stereo unspecified)	–	–	–	–	–	–
Cc1cccc(NC(=O)CSc2nc3c([nH]c4ccccc43)c(=O)n2C)c1	–	–	–	?	·	–
Cc1ccsc1/C=N\NC(=O)c1cc(C(C)(C)C)[nH]n1	24	–	–	–	–	104
